# Laboratory results as given in PubChem BioAssay AID1508602 (The Scripps Research Institute Molecular Screening Center, 2020).
# Where “and” joins values, the source holds several entries; their conditions need not be identical. Identical values can stand only once. Screen size: about 650,000 compounds; about 6,800 (1%) were called active. Rule as the data show it: active = activation above about 4.9%; inactive = the rest. Only a selection was taken, and actives are over-represented in it overall.
# Biological target: G-protein coupled receptor 151 (Homo sapiens) (UniProt Q8TDV0)
# Sequence (Q8TDV0 whole entry, looked up): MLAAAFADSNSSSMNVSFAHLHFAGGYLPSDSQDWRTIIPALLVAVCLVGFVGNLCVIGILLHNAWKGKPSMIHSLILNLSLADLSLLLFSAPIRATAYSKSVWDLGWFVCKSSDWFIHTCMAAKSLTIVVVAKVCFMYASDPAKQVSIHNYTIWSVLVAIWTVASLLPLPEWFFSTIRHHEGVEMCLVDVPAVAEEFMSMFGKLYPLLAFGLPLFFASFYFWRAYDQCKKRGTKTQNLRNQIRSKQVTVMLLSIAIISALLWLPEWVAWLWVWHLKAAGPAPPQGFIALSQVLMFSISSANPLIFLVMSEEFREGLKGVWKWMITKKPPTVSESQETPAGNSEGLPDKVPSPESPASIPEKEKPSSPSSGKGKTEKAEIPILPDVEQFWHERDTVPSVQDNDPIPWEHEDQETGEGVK
# Assay: activates the human receptor GPR151, primary screen, cell-based, PathHunter beta-arrestin, luminescence (AID 1508602);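 also: 0% = median of compound wells and 100% = cells with positive control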
# Conditions: PathHunter beta-arrestin GPR151 cells, at 11.2 µM, active compounds read high
row,SMILES,activation
1,O=C1CSC2=NCN(c3ccc(I)cc3)CN12,0.445% (inactive)
2,COC(=O)CCCNC(=O)CC1C(=O)NCCN1Cc1ccc2ccccc2c1 (stereo not drawn),-0.306% (inactive)
3,CC(=O)Nc1ccc(NC(=O)c2ccc3nc(Br)sc3c2)cc1,6.16% (active)
4,CC1=C(C(=O)Nc2nc3ccc(Br)cc3s2)C(c2ccccc2C)C2=C(CC(C)(C)CC2=O)N1 (stereo not drawn),1.38% (inactive)
5,COCCN1C(=O)CC(CC(=O)N2CCN(C)C[C@@H]2C(C)C)(c2cccc(OC)c2)C1=O (stereo partly drawn),1.08% (inactive)
6,O=C(Nc1cccc(N2CCC(NCc3ccon3)CC2)c1)c1cccnc1,5.91% (active)
7,CC(C)n1nccc1-c1nnc(NC(=O)Cc2ccc(F)cc2)o1,3.52% (inactive)
8,Cn1c(SCC(=O)NCc2cccs2)nnc1C1CC1,0.896% (inactive)
9,COc1ccc(-c2c(C)oc3cc(OC)ccc3c2=O)cc1,0.167% (inactive)
10,CC(C)NC(=O)C12CCC(C)(C(=O)O1)C2(C)C (stereo not drawn),0.406% (inactive)
11,O=C(CSc1nnnn1-c1ccc(F)cc1)N1CCc2ccccc21,-1.53% (inactive)
12,COC(=O)c1cc2cc(N)ccc2s1,0.191% (inactive)
13,COC(=O)C1(C)NC(c2ccccc2OC)C2C(=O)N(c3ccccc3)C(=O)C21 (stereo not drawn),5.08% (active)
14,O=C(O)c1cccc(-n2[nH]c(=O)ccc2=O)c1,-1.37% (inactive)
15,CCCC(=O)NC(=S)Nc1ccc([N+](=O)[O-])cc1OC,0.167% (inactive)
16,COc1ccc(/C=C\C(=O)NCCc2cc3ccc(C)c(C)c3[nH]c2=O)cc1OC,-0.187% (inactive)
17,COc1cc([N+](=O)[O-])ccc1NC(=S)NCc1cc(C)n(C)n1,6.53% (active)
18,CN1CCN(c2ccc(-c3nc4ccc(C(=O)NCc5ccccc5)cc4s3)cc2)CC1,-0.195% (inactive)
19,CC(=O)C1=C(c2ccc(C(C)(C)C)cc2)N(C(C)=O)n2cnnc2S1,0.857% (inactive)
20,O=S(=O)(c1ccc(F)cc1)N1CCN(CCCc2ccccc2)CC1,5.43% (active)
21,O=C(CN1C(=O)S/C(=C\c2ccc(Cl)s2)C1=O)Nc1ccccc1F,7.92% (active)
22,COc1ccccc1N(CC(=O)Nc1ccc(F)c(Cl)c1)S(=O)(=O)c1ccccc1,2.46% (inactive)

row,SMILES,activation
1,COc1cc(CN2CCN(C3CCCC3)C(CCO)C2)cc(OC)c1OC (stereo not drawn),-0.445% (inactive)
2,CC(C)(C)c1ccc(C(=O)NCCC(=O)NCCc2ccccc2)cc1,0.46% (inactive)
3,O=C(O)c1cc(N=Cc2cccnc2)ccc1O,0.982% (inactive)
4,CCOc1cc2c(cc1OCC)C(c1cc(F)c(F)c(F)c1)NCC2 (stereo not drawn),-0.242% (inactive)
5,COc1cc(C(=O)Nc2c3c(nn2-c2ccc(F)cc2)CSC3)cc(OC)c1OC,1.91% (inactive)
6,O=C(N/N=C\C=C\c1ccccc1)c1ccccn1,8.89% (active)
7,CCOc1ccc(NC(=O)COc2cc(C)c(Cl)c(C)c2)cc1,-0.356% (inactive)
8,Cc1ccccc1NC(=O)CSc1nnc(NC(=O)CCc2ccccc2)s1,-0.763% (inactive)
9,Cc1ccc(N2C(=O)C3C4c5ccccc5C(CO)(c5ccccc54)C3C2=O)cc1 (stereo not drawn),-0.914% (inactive)
10,CC1CCCC(NCc2c(C(=O)O)n(Cc3ccc(Cl)cc3)c3ccccc23)C1C (stereo not drawn),7.5% (active)
11,CN(CC(=O)Nc1ccccc1Cl)S(=O)(=O)c1ccc(F)cc1,-1.27% (inactive)
12,c1cnc(Nc2nc(NCc3cccnc3)c3ncn(C4CCCCC4)c3n2)nc1,-0.529% (inactive)
13,CCCCCC(=O)OCCNC(=O)c1cc2ccccc2oc1=O,-0.976% (inactive)
14,O=C(/C=C/c1ccccc1Cl)Nc1ccc(I)cc1,1.42% (inactive)
15,CCC(CC)C(=O)Nc1ccc(S(=O)(=O)Nc2ncccn2)cc1,-0.125% (inactive)
16,CN(C)c1ccc(C=NCC(O)CN=Cc2ccc(N(C)C)cc2)cc1 (stereo not drawn),0.679% (inactive)
17,O=C(CN1C(=O)COc2ccc(Cl)cc21)Nc1ccccc1F,0.859% (inactive)
18,CCn1c(C)c(CCC(=O)NN2CCOCC2)c(=O)n2nc(-c3ccccc3OC)cc12,-0.283% (inactive)
19,CC1(C)CC(=O)c2cc(C(=O)Nc3cccc(F)c3)c(=O)n(-c3ccccc3)c2C1,0.451% (inactive)
20,C=C(C)Cn1c(N2CCN(CCO)CC2)nc2c1c(=O)[nH]c(=O)n2C,-0.406% (inactive)
21,Cc1cc2nc(C3CCCCN3C(=O)c3cscn3)[nH]c2cc1C (stereo not drawn),-0.0121% (inactive)
22,CCc1ccc(CN2CCCC(CO)(Cc3cccc(OC)c3)C2)o1 (stereo not drawn),0.911% (inactive)

row,SMILES,activation
1,O=S(=O)(c1ccc(F)cc1)N1CCN(Cc2ccccc2F)CC1,0.53% (inactive)
2,Cc1ccnc(NC(=O)Nc2sc3nc4n(c(=O)c3c2C)CCC(C)CC4)c1 (stereo not drawn),0.22% (inactive)
3,O=C(O)COc1ccc(N2C(=O)C(=O)/C(=C(\O)c3ccccc3)C2c2ccc(Cl)cc2Cl)cc1 (stereo not drawn),6.19% (active)
4,CCc1cc2c(=O)c(-c3ccc4c(c3)OCO4)c(C)oc2cc1OC1OC(CO)C(O)C(O)C1O (stereo not drawn),0.749% (inactive)
5,Cc1ccc(NC(=O)CSc2nnc3sc4ccccc4n23)cc1,-0.639% (inactive)
6,O=C(CC1=CCCCC1)NCC1Cc2cc(F)cc(-c3cncnc3)c2O1 (stereo not drawn),-1.03% (inactive)
7,COC(=O)Cn1ncc2c3ccccc3n(Cc3cccc(Cl)c3)c2c1=O,4.95% (active)
8,CCOC(=O)CNC(=O)c1sc2ncn(CC(=O)Nc3ccc(C(C)C)cc3)c(=O)c2c1C,-1.34% (inactive) and -1.19% (inactive)
9,O=C(C(Cc1ccccc1)N1C(=O)C2C3CCC(C3)C2C1=O)N1CCOCC1 (stereo not drawn),0.906% (inactive)
10,CCN1CCCC1CNc1nc(=S)[nH]c2ccccc12 (stereo not drawn),9.1% (active)
11,Cc1c(C(=O)Oc2ccccc2)sc2ncn(Cc3ccccc3F)c(=O)c12,1.05% (inactive)
12,O=C(CN1C(=O)c2ccc([N+](=O)[O-])cc2C1=O)NC(c1ccccc1)c1ccccc1,0.498% (inactive)
13,CCCC(=O)Nc1ccc(S(=O)(=O)N(Cc2ccsc2)C2CC2)cc1,0.722% (inactive)
14,Cc1ccc(S(=O)(=O)N2CCN(Cc3ccc(F)cc3)CC2)cc1,-0.354% (inactive)
15,CC1(c2ccccc2NC(=O)c2ccc([N+](=O)[O-])cc2)CC1,6.15% (active)
16,COc1ccc(CCNc2ncnc3c2nc(Nc2cccc(N(C)C)c2)n3C(C)C)cc1,-3.07% (inactive)
17,CC(=O)c1ccc(-c2cnc3[nH]c(=O)n(C4CCCCC4)c3n2)s1,-0.0776% (inactive)
18,CCc1ccc(CN2CCc3nnc(-c4ccccc4)n3CC2)o1,-0.804% (inactive)
19,CCc1ccc(NS(=O)(=O)c2ccc(Cl)cc2)cc1,5.43% (active)
20,CCCCc1ccc(NC(=O)COC(=O)c2ccc([N+](=O)[O-])o2)cc1,-2.13% (inactive)
21,CCOC(=O)c1sc(=S)n(-c2ccc(Br)cc2)c1N,-1.26% (inactive)
22,Cc1cn2c3c(=O)n(Cc4ccccc4)c(=O)n(C)c3nc2n1C,0.103% (inactive)

row,SMILES,activation
1,CCCCCCOC(=O)c1cc(C(=O)OCCCCCC)c(C)nc1C,6.55% (active)
2,CCCOc1ccc(C2CC(=O)NC3=C2C(=O)CC(C)(C)C3)cc1 (stereo not drawn),0.129% (inactive)
3,c1ccc(-c2ccccc2OCCNCCN2CCOCC2)cc1,-0.471% (inactive)
4,COc1ccc(NC(=O)c2cc3cccc(OC)c3oc2=O)cc1OC,-1.45% (inactive)
5,CC(=O)NS(=O)(=O)c1ccc(NC(=O)/C=C/c2ccccc2Cl)cc1,0.647% (inactive)
6,COC(=O)c1sccc1N/N=C/c1ccccn1,-4.95% (inactive)
7,O=C(Cc1cccs1)NCCC1=CCCCC1,9.81% (active)
8,Cc1ccc(CNC(=O)CCCCCn2c(SCc3cc(=O)n4ccccc4n3)nc3ccsc3c2=O)cc1,1.39% (inactive)
9,CC1(C)C(=O)C2(C(=O)Nc3cccc(C(F)(F)F)c3)CCC1C2 (stereo not drawn),-0.111% (inactive)
10,Cc1cccnc1-c1ccc2c(c1)CC(CNC(=O)[C@@H]1CCC(=O)N1)O2 (stereo partly drawn),0.168% (inactive)
11,Cc1cc(=O)[nH]c(SCC(=O)Nc2ccc(C(N)=O)cc2)n1,-0.979% (inactive)
12,COc1ccccc1/C=C/CN1CCNC(=O)C1CC(=O)NC1CC1 (stereo not drawn),-1.56% (inactive)
13,CC(C)NC(=O)c1sc(=S)n2c1[nH]c(=O)c1ccc(C(=O)NCCN(C)C)cc12,1.68% (inactive)
14,O=C(COC(=O)C(Cc1c[nH]c2ccccc12)NC(=O)c1ccco1)c1ccc(Br)cc1 (stereo not drawn),0.0528% (inactive)
15,Cc1cc(Nc2ccc(F)cc2)n2cnnc2n1,9.65% (active)
16,O=C(NCc1ccccc1)N(CCN1CCCC1)Cc1cc2cc3c(cc2[nH]c1=O)OCO3,-0.475% (inactive)
17,CN(CC(=O)Nc1cccc2c1CCCC2)S(=O)(=O)c1ccc(Cl)cc1,5.67% (active)
18,CC(C)CNC(=O)C(C)N(c1ccccc1)S(C)(=O)=O (stereo not drawn),1.91% (inactive)
19,COc1ccccc1C(=O)N1CCNC(=O)C1CC(=O)Nc1ccc(Cl)cc1 (stereo not drawn),-1.89% (inactive)
20,COc1cc(C2Nc3cc(C)c(C)cc3NC3=C2C(=O)CC(C)(C)C3)cc(OC)c1OC (stereo not drawn),0.742% (inactive)
21,O=c1[nH]c(=S)[nH]c(O)c1C=Nc1ccc(F)c(Cl)c1,5.26% (active)
22,Oc1oc(-c2cccc3ccccc23)nc1C=Nc1ccc2ccccc2c1,-1.09% (inactive)
